Screening results: PubChem, National Center for Advancing Translational Sciences (NCATS)
Compounds with a hit are over-represented: about 10% of the library has one in this group of screens.
HP1b chromo inh: inhibitors of HP1-beta chromodomain binding to methylated histone tails; 390,000 compounds, 0.56% hits; Potency, µM (series often up to 114 µM), without a hit: top-dose activity change, negative = inhibition, actives largely listed as inhibitors; AlphaScreen HP1-beta / biotin-H3K9me3 peptide binding; P83916; also: nearly all actives have a fitted effect of over 70% in size
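HP1-beta protein (50 nM final) preincubated 30 min at room temperature with biotinylated H3(1-18)K9me3 peptide (50 nM) in PBS pH 7.4, 0.01% Tween-20, then compound added for 30 min. AlphaScreen streptavidin donor/nickel chelate acceptor beads (10 ug/mL final), 30 min dark, luminescence read.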
JMJD2A Tudor: blocks the human JMJD2A Tudor domain | O75164 | AlphaScreen JMJD2A-Tudor / H3K4me3 peptide binding | Potency, µM (series often up to 114 µM), without a hit: at the top dose activity change, negative = inhibition, most hits filed as inhibitors | 390,000 compounds, 4.4% hits | AID 504339; also: % is scaled to controls: 0 for no effect and ±100 for the full control effect; nearly all actives have a fitted effect of over 50% in size
BAZ2B block: BAZ2B (human) inhibition. AID 504333. Potency, µM (titrated, usually from 114 µM), for the others: at the top dose activity change, negative = inhibition, hits mostly inhibitors. AlphaScreen BAZ2B-H3K14Ac peptide displacement. 360,000 compounds, 4.4% hits. Q9UIF8; also: % is scaled to controls: 0 for no effect and ±100 for the full control effect; nearly all actives have a fitted effect of over 60% in size
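AlphaScreen displacement of biotin-H3(5-23)K14Ac peptide (50 nM final) from BAZ2B (50 nM final) in PBS pH 7.4, 0.01% Tween-20; complex preformed 30 min RT, then compounds (top 110 uM) 30 min RT, beads 20 min dark.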
G9a block: blocks human histone lysine methyltransferase G9a; Q96KQ7; G9a H3K9 monomethylation, AlphaScreen, 2 h; Potency, µM (doses to about 102 µM), for inactives: top-dose activity, negative = inhibition, actives largely listed as inhibitors; 350,000 compounds, 8.8% hits; AID 504332; also: % is scaled to controls: 0 for no effect and ±100 for the full control effect; nearly all actives have a fitted effect of over 75% in size
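AlphaScreen read-out: biotin-H3K9 peptide (500 nM) methylation by 20 nM enzyme with 20 uM SAM, 2 h at room temperature after 15 min compound preincubation; anti-monomethyl H3K9 antibody plus donor/acceptor beads, 10 min dark.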
GLS inh: glutaminase GLS (human) inhibition; 410,000 compounds, 0.21% hits; Potency, µM (series often up to 45.5 µM), for the others: at the top dose activity change, negative = inhibition, hits mostly inhibitors; GLS enzymatic activity, qHTS titration; O94925; also: % is scaled to controls: 0 for no effect and ±100 for the full control effect
Target sequence (O94925 whole entry, looked up): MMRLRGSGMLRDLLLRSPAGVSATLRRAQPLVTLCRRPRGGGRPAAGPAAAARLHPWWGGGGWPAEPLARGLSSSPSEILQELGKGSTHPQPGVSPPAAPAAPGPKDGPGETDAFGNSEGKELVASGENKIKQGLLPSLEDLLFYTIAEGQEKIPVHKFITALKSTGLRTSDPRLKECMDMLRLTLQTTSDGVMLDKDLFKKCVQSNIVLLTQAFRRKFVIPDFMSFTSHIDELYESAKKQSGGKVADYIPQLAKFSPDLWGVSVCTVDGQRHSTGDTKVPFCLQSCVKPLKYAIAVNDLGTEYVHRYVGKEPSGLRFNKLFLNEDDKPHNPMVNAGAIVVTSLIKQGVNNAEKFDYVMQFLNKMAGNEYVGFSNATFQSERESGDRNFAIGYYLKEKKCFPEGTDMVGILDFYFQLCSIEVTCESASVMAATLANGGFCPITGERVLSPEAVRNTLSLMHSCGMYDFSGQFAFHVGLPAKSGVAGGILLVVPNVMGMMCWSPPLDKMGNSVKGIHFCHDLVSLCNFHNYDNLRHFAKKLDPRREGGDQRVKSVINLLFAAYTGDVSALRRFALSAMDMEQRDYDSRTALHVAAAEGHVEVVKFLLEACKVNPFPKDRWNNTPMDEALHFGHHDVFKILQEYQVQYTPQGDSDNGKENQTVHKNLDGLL
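Read-out is an Amplex red fluorescence increase coupled through glutamate oxidase and HRP, measured before and after 30 min room-temperature incubation. hKGA is in 45 mM KH2PO4 (pH 8.2) with 0.02% Tween-20; glutamine added as 1mM solution.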
Starred values were filed as active, the others as inactive; [ ] = remark or other dose. Calls follow the shape of the dose curve; as a rule, active = well fitted curve in the direction sought with a large enough effect; inconclusive = small, poorly fitted or top-dose-only effect, or another doubt; inactive = no such curve, though single readings can be large; an effect the other way counts as inactive or inconclusive. Potency is read from the fitted curve at half-maximal effect.

`CCCCC[C@H](O)/C=C/[C@@H]1[C@@H](C/C=C\CCCC(=O)O)[C@@H](O)C[C@@H]1O` gave G9a block 31%[59 µM].
For O=C(CSc1nc2ncccc2o1)Nc1ccc(Cl)cc1F the results were HP1b chromo inh 14%, JMJD2A Tudor -14%, BAZ2B block -6%, G9a block 12%[59 µM] and GLS inh -2%.
`COc1ccccc1NC(=O)C1=C(C)Nc2c(C(=O)Nc3ccc(F)cc3)cnn2C1c1ccc(Cl)cc1` (stereo not given) gave HP1b chromo inh 14%, JMJD2A Tudor -29%, BAZ2B block -4%[57.1 µM], G9a block inconclusive and GLS inh -8%.
For CCOC(=O)c1c(NC(=O)Cn2cnc([N+](=O)[O-])n2)sc2c1CCCC2 the results were HP1b chromo inh -10%, JMJD2A Tudor -16%, BAZ2B block 8%, G9a block 45µM* and GLS inh 6%.
`Cc1ccccc1Cn1c(CN2CCC(C(=O)NCCN(C)C)CC2)cc2ccccc21` gave HP1b chromo inh 3%, JMJD2A Tudor inconclusive, BAZ2B block inconclusive, G9a block inconclusive and GLS inh 5%.
COc1cc(/C=N/NC(=Nc2ccc(C)cc2)c2nc3ccccc3s2)ccc1O was read as HP1b chromo inh 0%, JMJD2A Tudor inconclusive, BAZ2B block 45µM*, G9a block 14µM* and GLS inh -26%.
`CC(C(=O)NC1CCCC1)N(C(=O)Cn1nnc(-c2ccc(F)cc2)n1)c1ccccc1F` (stereo not given) gave HP1b chromo inh 6%, JMJD2A Tudor -7%, BAZ2B block 8%, G9a block -1% and GLS inh -1%.
CC1=C(C(=O)OCc2ccccc2)C(c2ccccc2-c2ccccc2)NC(=O)N1CCCCCC(=O)O (stereo not given) was read as HP1b chromo inh 5%, JMJD2A Tudor inconclusive, BAZ2B block 50µM*, G9a block 50µM* and GLS inh -16%.
CCCCOP(=O)(c1ccc(N(C)C)cc1)C(O)c1ccncc1 (stereo not given) was read as HP1b chromo inh 32%, JMJD2A Tudor -17%, BAZ2B block inconclusive, G9a block inconclusive and GLS inh 23%.
Screening O=C1c2ccccc2C(=O)N1CCN1CCCCC1 returned HP1b chromo inh 36%, JMJD2A Tudor -2%, BAZ2B block -12%, G9a block -15%[59 µM] and GLS inh -4%.
Screening O=C(C1=C(O)C(=O)N(CC2CCCO2)C1c1cccnc1)c1ccco1 (stereo not given) returned HP1b chromo inh 16%, JMJD2A Tudor inconclusive, BAZ2B block inconclusive, G9a block 40µM* and GLS inh 12%.
Cc1cccc(OCCCN2CCOCC2)c1 was read as HP1b chromo inh 34%, JMJD2A Tudor -5%, BAZ2B block -21%, G9a block 31%[12.7 µM] and GLS inh -4%.
Screening CC1CCN(CCCOc2ccc(Br)cc2Cl)CC1 returned HP1b chromo inh inconclusive, JMJD2A Tudor 4µM*, BAZ2B block 56µM*, G9a block 16µM* and GLS inh 1%.
For Cn1ncc(Cl)c1C(=O)Nc1nc2ccc(Cl)cc2s1 the results were HP1b chromo inh -16%, JMJD2A Tudor -10%, BAZ2B block -4%, G9a block 7.9µM* and GLS inh -9%.
Screening O=C(c1cccc(S(=O)(=O)N2CCOCC2)c1)N(Cc1nnc(-c2ccccc2Cl)o1)C1CC1 returned HP1b chromo inh -3%, JMJD2A Tudor -19%, BAZ2B block -4%, G9a block 50µM* and GLS inh 0%.
Screening N#Cc1cnc(SCC(=O)c2ccccc2)nc1N returned HP1b chromo inh 39%, JMJD2A Tudor -17%, BAZ2B block 10%, G9a block 13µM* and GLS inh -8%.
`Cc1ccc(Cl)cc1NC(=O)C1CCN(C(=O)c2cnn(-c3ccccc3)c2-n2cccc2)CC1` gave HP1b chromo inh 21%, JMJD2A Tudor -9%, BAZ2B block -6%, G9a block 18%[59 µM] and GLS inh -2%.
For COc1cc(CN(C)Cc2ccccc2)cc(OC)c1O the results were HP1b chromo inh 26%, JMJD2A Tudor -16%, BAZ2B block 2%, G9a block 8.9µM* and GLS inh 15%.
`COc1ccc(C2C(C#N)=C(N)Oc3c2sc2nc(C)cc(C)c32)cc1` (stereo not given) gave HP1b chromo inh 17%, JMJD2A Tudor -18%, BAZ2B block -36%, G9a block 11µM* and GLS inh inconclusive.
Screening CCC(C)NCCOc1cccc(Br)c1 (stereo not given) returned HP1b chromo inh inconclusive, JMJD2A Tudor 4.5µM*, BAZ2B block -26%, G9a block 8.9µM* and GLS inh 1%.
Cn1cccc1C(=O)N1CCC2(CCCN(C(c3ccccc3)c3ccccc3)C2)CC1 was read as G9a block -5%[12.7 µM].
Screening CC(C)(C)OC(=O)N1CCC(c2cc(=O)n3[nH]cc(C(=O)NC4CCCC4)c3n2)CC1 returned HP1b chromo inh 41%, JMJD2A Tudor -17%, BAZ2B block -1%, G9a block 56µM* and GLS inh 6%.
`OC(CNCCc1ccc(C(F)(F)F)cc1)COC(c1ccccc1)c1ccccc1` (stereo not given) gave HP1b chromo inh inconclusive, JMJD2A Tudor 13µM*, BAZ2B block 25µM*, G9a block inconclusive and GLS inh 1%.
For N#Cc1ccccc1S(=O)(=O)N1CCN(C(=O)CN(Cc2ccco2)Cc2cccs2)CC1 the results were GLS inh -2%.
Screening N#CC1=C2SCN(Cc3ccccc3)CN2C(=O)CC1c1ccc2c(c1)OCO2 (stereo not given) returned HP1b chromo inh inconclusive, JMJD2A Tudor 50µM*, BAZ2B block 50µM*, G9a block inconclusive and GLS inh -4%.
Cc1occc1C(=O)NCCCCNC(=O)c1ccoc1C was read as HP1b chromo inh 26%, JMJD2A Tudor -9%, BAZ2B block 3%, G9a block 12%[59 µM] and GLS inh -4%.
For O=C(NCCCN1CCOCC1)c1ccc2c(=O)n(Cc3cccc(Br)c3)c(=S)[nH]c2c1 the results were HP1b chromo inh inconclusive, JMJD2A Tudor inconclusive, BAZ2B block -24%, G9a block 35µM* and GLS inh 5%.
`CCOCCSc1n[nH]c(=O)n1CCc1ccccc1` gave HP1b chromo inh 16%, JMJD2A Tudor -6%, BAZ2B block 3%, G9a block 44%[0.501 µM] and GLS inh 4%.
Screening CC(C)n1c2ccccc2c2cc([N+](=O)[O-])ccc21 returned HP1b chromo inh 20%, JMJD2A Tudor -10%, BAZ2B block 2%, G9a block 0%[59 µM] and GLS inh 7%.
